Sampled rows, rich in hits. Any-hit rate of the full collection: about 2.4%.
D2 PAM-1: positive allosteric modulators of human D2 dopamine receptor; potentiation, % at 10 µM; AID 485347; P14416; 0.34% of 340,000 active; HEK293 T-REx D2, calcium flux, EC20 dopamine potentiation;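 active = potentiation over 3 SD above the plate norm, cut at about 30% in these data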
Target sequence (P14416 whole entry, looked up): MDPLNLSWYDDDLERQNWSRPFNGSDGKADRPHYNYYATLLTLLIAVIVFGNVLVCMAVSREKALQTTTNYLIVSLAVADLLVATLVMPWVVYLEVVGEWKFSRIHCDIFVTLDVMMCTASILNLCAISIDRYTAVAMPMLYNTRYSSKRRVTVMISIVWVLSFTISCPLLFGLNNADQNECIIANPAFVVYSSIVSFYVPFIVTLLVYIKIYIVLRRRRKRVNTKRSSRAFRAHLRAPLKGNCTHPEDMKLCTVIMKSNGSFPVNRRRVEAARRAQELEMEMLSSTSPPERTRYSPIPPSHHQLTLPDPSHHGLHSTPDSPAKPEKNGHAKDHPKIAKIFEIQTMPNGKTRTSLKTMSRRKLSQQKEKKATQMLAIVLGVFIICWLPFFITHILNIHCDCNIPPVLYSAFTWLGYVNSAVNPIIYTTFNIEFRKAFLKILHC
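Potentiation of an EC20 dopamine calcium response is measured in a force-coupled, tetracycline-inducible Hek293 Trex D2 line. Compound-only kinetic reads over 180 s flag agonists before dopamine addition.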
D2 ag-1: agonists of human D2 dopamine receptor | P14416 | HEK293 T-REx D2 cells, calcium flux agonist mode | activation, % at 2 µM | 0.53% of 340,000 active;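 active = activation over 3 SD above normal in the single-dose calcium agonist read, cut at about 30% in these data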
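Tetracycline-induced HEK293 T-REx cells with force-coupled D2 receptor, plated overnight at 30 C, loaded with no-wash calcium dye. After a 10 s baseline, compound was pin-added and calcium flux read kinetically for 180 s; calcium rises flagged agonists.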
D2 ag-2: human D2 receptor agonism in beta-arrestin assay; DiscoveRx PathHunter D2 beta-arrestin, luminescence, 90 min; 100% = 57 uM dopamine signal; AID 624465; 0.084% of 360,000 active; P14416; activation, % (concentration not given with the values); in the data active = activation above about 40%; inconclusive = between about 15% and that limit
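DiscoveRx PathHunter D2 beta-arrestin cells (2,100/well) attached overnight, then compound-stimulated 90 min at 37 C in HBSS/10 mM HEPES/0.1% Tween-20 buffer; beta-galactosidase complementation read by luminescence after 1 h at ambient temperature. Dopamine 57 uM final (EC100) as control.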
D2 antagonist: antagonizes the human D2 dopamine receptor; P14416; HEK293 TREx D2 cells, calcium flux, dopamine EC80; inhibition, % at 10 µM; 2% of 340,000 active; in the data active = inhibition above about 30%; inactive = below that, where a call was filed
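Antagonism is scored as inhibition of an EC80 dopamine-evoked calcium signal in a force-coupled, tetracycline-inducible HEK293 T-REx D2 line, with compound present 180 s before agonist.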
D2 PAM-2: human D2 receptor positive allosteric modulation. P14416. DiscoveRx D2 beta-arrestin cells, luminescence, 90 min; 100% = 57 uM dopamine signal. potentiation, % (concentration not given with the values). 0.23% of 360,000 active. AID 624464; in the data active = potentiation above about 50%; inconclusive = mostly about 30% to 49%
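PathHunter D2 cells, attached overnight at 37 deg C, received compound in DMSO plus dopamine at EC20 (50 nM final) for 90 min at 37 deg C. Beta-arrestin recruitment was read as luminescence after 1 h with detection reagent at ambient temperature.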
Of the large screens only hits and unclear results are named; the others gave an inactive call; ! = not confirmed by another sample.

CC1=C(/C=C/C(C)=C/C=C/C(C)=C\C(=O)O)C(C)(C)CCC1	none (no result: D2 PAM-1, D2 ag-1, D2 antagonist)
CCC1CCCCN1C(=O)CSc1nc2c(cnn2-c2ccc(C)cc2)c(=O)[nH]1 (stereo not given)	D2 antagonist 33
CN(O)/C=C1\C(=O)Nc2ccccc21	D2 PAM-2 131
COc1ccc(C(=O)N(c2ccc(C)cc2)S(=O)(=O)c2ccc(C)cc2)cc1	none (no result: D2 PAM-1, D2 ag-2, D2 antagonist, D2 PAM-2)
Cn1c(=O)c2c(ncn2CC(=O)N2CCCc3ccccc32)n(C)c1=O	none
CN1/C(=C/C=N/n2cnnc2)C(C)(C)c2ccccc21	D2 antagonist 56.3 (no result: D2 PAM-1)
CC(=O)c1ccc(OCC(O)CN2CCOCC2)cc1 (stereo not given)	none
COc1ccccc1NC(=O)NCc1ccc2c(c1)OCO2	D2 antagonist 33 (no result: D2 ag-2, D2 PAM-2)
O=C(COC(=O)c1cc(-c2cccs2)nn1-c1ccccc1)Nc1ccc(Cl)c([N+](=O)[O-])c1	D2 antagonist 44
O=C(Cc1ccccc1[N+](=O)[O-])NCc1ccc(Cl)cc1Cl	D2 antagonist 33
Cc1cc(C)cc(NC(=O)CSc2nc3nc(C)cc(C)c3c(=O)[nH]2)c1	D2 antagonist 34.6
Cc1cccc(NC(=O)C(C)SCc2nc3sc4c(c3c(=O)[nH]2)CCCC4)n1 (stereo not given)	none
N/C(=N\OC(=O)c1ccc([N+](=O)[O-])cc1)c1ccc(Br)cc1	none
Cc1cc(NC(=O)c2ccccc2Cl)no1	none
Cc1cc(F)ccc1S(=O)(=O)Nc1ccc2c(c1)CCCN2C(=O)c1cccs1	none (no result: D2 ag-2, D2 antagonist, D2 PAM-2)
CC1CCN(C(=O)COC(=O)c2cccc(S(=O)(=O)N(C)c3ccccc3)c2)CC1	D2 antagonist 43.3
CCN(CC)Cc1ccccc1CNC(=O)c1cccc(S(=O)(=O)Nc2ccc3c(c2)OCO3)c1	D2 antagonist 74
Cc1ccc(S(=O)(=O)N(C)C)cc1NC(=O)CSc1ccc2c(c1)OCCO2	D2 antagonist 36
CCN(C1CCCCC1)S(=O)(=O)c1ccc(S(=O)(=O)N2CCN(CCC#N)CC2)cc1	D2 antagonist 37.6
O=C(CNC(=O)c1ccc([N+](=O)[O-])cc1)N/N=C\c1ccc(OC(=O)c2ccccc2)cc1	D2 antagonist 59
COc1ccc(N(Cc2cccs2)C(=O)c2ccco2)cc1	none (no result: D2 ag-1, D2 ag-2, D2 antagonist, D2 PAM-2)
CCn1c(=O)c(CCC(=O)NCCN2CCOCC2)c(C)c2c(C)nn(-c3ccccc3)c21	none
O=C(Nc1cc(S(=O)(=O)N2CCOCC2)ccc1N1CCCC1)C1CC1	D2 antagonist 54
CC1(C)C=C(c2ccc(C=O)s2)CC(C)(C)N1	D2 antagonist 34
COc1ccc(C(CNC(=O)C(C)(C)Oc2ccc(Cl)cc2)N2CCCC2)cc1 (stereo not given)	D2 antagonist 97
CC(=O)c1ccc2c(c1)Nc1ccccc1S2	D2 ag-2 inconclusive, D2 PAM-2 52
CCOc1cccc(CN2CCCC(N3CCN(c4cccc(Cl)c4)CC3)C2)c1O (stereo not given)	D2 antagonist 36.6
O=C(Cc1ccccc1)Nc1ccc2c(c1)C(=O)N(CC1CCCO1)C2=O (stereo not given)	none
COc1cccc(OC)c1C(=O)NC(=O)Nc1c(C)cccc1C	D2 antagonist 32
Cc1cc(C)c(NC(=O)C(C)Sc2nnc(-c3ccco3)n2-c2ccccc2)c(C)c1 (stereo not given)	none (no result: D2 ag-2, D2 PAM-2)
O=C(Nc1ccno1)Nc1ccc(Cl)cc1Cl	D2 ag-2 inconclusive, D2 PAM-2 62
COc1ccc(OC)c(-n2c(SCC(=O)NCC3CCCO3)nc3ccccc3c2=O)c1 (stereo not given)	none (no result: D2 PAM-1, D2 ag-1, D2 antagonist)
NS(=O)(=O)c1cccc(NC(=O)CN2CCN(Cc3ccc4c(c3)OCO4)CC2)c1	none (no result: D2 ag-1, D2 antagonist)
CN(C(=O)CSc1nc2ccc(NC(=O)CCc3ccccc3)cc2s1)c1ccccc1	none (no result: D2 ag-2, D2 antagonist, D2 PAM-2)
Cc1ccc(CCNC(=O)c2cc3sccc3n2Cc2ccc(Cl)cc2)cc1	none (no result: D2 ag-2, D2 antagonist, D2 PAM-2)
CCCS(=O)(=O)N1CCC(C(=O)N2CCC(Cc3ccccc3)CC2)CC1	none
Cc1cc(C)c(NC(=O)CN2c3ccccc3S(=O)(=O)c3ccccc32)c(C)c1	none (no result: D2 PAM-1, D2 ag-2, D2 antagonist, D2 PAM-2)
CC(OC(=O)c1cc(S(=O)(=O)N2CCOCC2)ccc1F)C(=O)NCc1ccc2c(c1)OCO2 (stereo not given)	none
Cc1cccc(C)c1NC(=O)N1C2CCCC1CC(NC(=O)C(C)(C)C)C2 (stereo not given)	D2 antagonist 38
Nc1ccc(S(=O)(=O)c2cc(O)c3ccccc3c2O)cc1	D2 ag-2 inconclusive, D2 PAM-2 51.3 (no result: D2 PAM-1, D2 ag-1, D2 antagonist)
COc1ccc(CCC(=O)Nc2ccc(C)c(S(=O)(=O)N(C)C)c2)cc1OC	none
Cc1cccc(C(=O)O/N=C(\N)c2cccc([N+](=O)[O-])c2)c1	none
O=C(Nc1cccc(OC(F)(F)F)c1)c1ccc(-c2cccnc2)c2ccoc12	none (no result: D2 PAM-1, D2 ag-1, D2 antagonist)
COc1ccccc1N1CCN(CCCNc2c(C)c(=O)n(C)c(=O)n2C)CC1	none (no result: D2 PAM-1, D2 ag-1, D2 antagonist)
COc1cc(N)c(Cl)cc1C(=O)N[C@H]1CCN(CCCOc2ccc(F)cc2)C[C@H]1OC	none
O=c1cc(N2CCCC2)[nH]c(=O)n1-c1ccc(Cl)cc1	none
COc1ccc(CC(=O)NCCc2cnc[nH]2)cc1	none
CC(C)(C)OC(=O)N1CCNc2ccccc2C1	D2 antagonist 30.5
COc1ccccc1N1CCN(Cc2cc3c(cc2[N+](=O)[O-])OCO3)CC1	D2 antagonist 51.6
O=C(NC1CCCC1)c1cc(-c2ccccc2O)on1	D2 antagonist 47.5
C[C@H]1COC(=O)[C@@H](Cc2ccc(F)cc2)C/C=C\C[C@@H](CC(=O)N[C@@H](CO)Cc2ccccc2)C(=O)N1	none (no result: D2 PAM-1, D2 ag-1, D2 antagonist)
CCOc1ncccc1C(=O)Nc1c(C)n(C)n(-c2ccccc2)c1=O	none (no result: D2 PAM-1, D2 ag-1, D2 antagonist)
COc1cccc(CNS(=O)(=O)c2ccc3c(c2)N(C)CCO3)c1	D2 antagonist 39
Nc1c(N(CCC2=CCCCC2)C(=O)CCCOc2ccccc2)c(=O)[nH]c(=O)n1Cc1ccccc1	D2 antagonist 33.0
Cn1c(=O)c2[nH]c(Cc3cccc4ccccc34)nc2n(C)c1=O	none (no result: D2 PAM-1, D2 ag-1, D2 antagonist)
CC(OC(=O)/C=C/c1ccccc1)C(=O)N1CCc2ccccc21 (stereo not given)	D2 antagonist 30 (no result: D2 ag-1)
COc1ccc(CN2C3CCC2CC(NC(=O)c2cc(OC)c(OC)c(OC)c2)C3)cc1 (stereo not given)	none (no result: D2 ag-1, D2 antagonist)
CC(C)=CCN1CCN(CCC2=C(C)CCCC2(C)C)CC1CCO (stereo not given)	D2 antagonist 60.9
CCCCNC(=O)c1nc(C2CCN(S(=O)(=O)c3c(F)cccc3F)CC2)oc1-c1ccccc1	none (no result: D2 PAM-1, D2 ag-1, D2 antagonist)
CN(C)Cc1c(O)ccc2occ(C(=O)c3ccccc3)c12	D2 PAM-1 54
CC(=O)N1CCN(C(=O)c2cccc(NS(=O)(=O)c3ccc(Br)cc3)c2)CC1	none
CCCCn1c(=O)c2c(nc3n2CCCN3Cc2ccccc2)n(C)c1=O	D2 antagonist 34
COC(=O)CCC(=O)OC1(C)C(=O)C=C2C=C(C3CC3)N(CC(C)C)C=C2C1=O (stereo not given)	D2 antagonist 31.5 (no result: D2 ag-2, D2 PAM-2)
CC(C)OCCCNc1ncnc2c1nc1n2CCCC1	D2 antagonist 33
CCCNC(=O)c1onc(CSc2ccc(Cl)cc2)c1C(=O)NCCC(C)C	none (no result: D2 PAM-1, D2 ag-1, D2 antagonist)

High-throughput results deposited in PubChem BioAssay by National Center for Advancing Translational Sciences (NCATS).
